According to ChEMBL document CHEMBL3988442, “University of Dundee, Small-Polar-MMV Screening Library” (2021):

These molecules were tested against AMP-activated protein kinase, AMPK (Homo sapiens) (UniProt P54646+O43741+P54619+Q9UGJ0+Q9Y478+Q13131+Q9UGI9) (assay: AMP-dependent Kinase enzyme assay. An in vitro enzyme assay that detects ADP turnover that is directly proportional to AMPK activity. This uses naive AMPK that is activated during the assay with MK-8722). Conditions: 30 µM.
Assay type: functional
Set-up: scale not given: direction of the effect not stated beside the values

Compound	Percent Effect [%]
O=S(=O)(c1cc(F)ccc1N1CC(n2cccn2)C1)C(F)(F)F	26.5
Cc1ccc(-c2cc(CNC(=O)NC3CCCCNC3=O)on2)cc1 (stereo not given)	-0.304
CCc1ccc2nc(C)cc(C(=O)N[C@@H]3CNC[C@H]3O)c2c1	0.636
CCOc1ccccc1C(C(=O)O)N(C)Cc1nc(C)c[nH]1 (stereo not given)	7.59
CC(C(=O)N1CCCC1)N1CCN(c2ncc(Cl)cn2)CC1 (stereo not given)	-1.02
COc1cc(C)c(S(=O)(=O)CC(=O)N(C)C2CC2)cc1OC	2.73
Cc1nc(C)c(C(C)NCc2cnc(N3CCOCC3)nc2)s1 (stereo not given)	7.71
OCCN1CCCC(c2cccc(-c3ccccc3F)n2)C1 (stereo not given)	20.3
CO[C@@H]1c2ccccc2C2(CCN(C(=O)CNS(C)(=O)=O)CC2)[C@H]1O	19.3
C[S+]([O-])CCNC(=O)N1CCN(c2cc(F)ccc2F)CC1 (stereo not given)	2.94
O=C(Cc1c(F)cccc1Cl)Nc1cc(N2CCOCC2)ncn1	5.35
Cc1cccn2cc(CN3CCC(N4CCN(C)C4=O)CC3)nc12	0.324
Cc1noc(C)c1CNC(=O)NCCC(=O)N1CCCc2ccccc21	-2.4
O=C(NCCn1ccnc1-c1cc2n(n1)CCNC2)c1ccc(F)cc1	1.27
Cc1nsc(C(=O)NCCc2ccc(F)cc2)n1	-2.41
CC(C)(C)C(NC(=O)CCS(C)(=O)=O)c1ccc(F)cc1F (stereo not given)	0.0332
c1ccc(C2CN(C3CC3)CC3(CCN(Cc4ncc[nH]4)CC3)C2)cc1 (stereo not given)	6.22
CC(NCc1ccnc(OC2CCC2)c1)c1cnn(C)c1 (stereo not given)	6.18
CN1C(=O)[C@H]2CC[C@@H]1CN(C(=O)Nc1ccccc1C(F)(F)F)C2	-0.892
CCN(CC)C1CCN(C(=O)Nc2cc(F)c(OC)c(F)c2)C1 (stereo not given)	-3.29

Compound	Percent Effect [%]
O=C(c1cccnc1)N1CCC(Oc2cccc(C(F)(F)F)c2)CC1	-1.51
CC(N)C(=O)N1CCC(Oc2cccc(C(F)(F)F)c2)CC1 (stereo not given)	-2.71
CC(C)C(NC(=O)NCc1cccnc1N(C)C)c1cccs1 (stereo not given)	0.836
Cc1cc(C(=O)N2CC[C@@]3(O)CCN(S(C)(=O)=O)C[C@H]3C2)c(C)n1C	3.49
O=C(NC1CCCC1)N1C[C@H]2CN(c3ccccn3)C[C@@]2(C(=O)O)C1	3.09
COc1ccccc1C(C)(C)NC(=O)c1cc(NC(C)=O)ccc1F	-6.77
O=C(CN1CC(c2nc(-c3ccco3)no2)C1)NCc1ccc(F)cc1	1.74
COc1nsc2nc(C3CCCN3C(C)=O)ccc12 (stereo not given)	7.38
Cc1cc(C)c(C#N)c(NCCn2cnnc2C(C)C)n1	2.2
Cc1cc(CC(=O)NC2CCCN(c3ccccc3Cl)C2=O)n[nH]1 (stereo not given)	4.62
COc1ncc(NCc2ccc(Cl)c(Cl)c2)cc1C(N)=O	18.2
O=C(Nc1ccncc1)NC1CCN(c2ccccc2OC(F)F)C1 (stereo not given)	-0.97
CCC(C)(CC(=O)OC)NCc1c(C)noc1C (stereo not given)	4.75
CN(Cc1ccccc1CNC(=O)C1CNC(=O)N1)C1CCCCC1 (stereo not given)	-6.64
COc1cccc(OCC2CCCN(c3cc(C(N)=O)ccn3)C2)c1 (stereo not given)	4.97
CS(=O)(=O)c1ccc(Cl)c(C(=O)NCCC2=CCCCC2)c1	-0.566
CCNC(=O)c1ccc(NC(=O)N(C)Cc2cc(C)on2)c(C)c1	10.2
CN(C)C(C(=O)N1CCN(CCn2cccc2)CC1)c1ccc(F)cc1 (stereo not given)	-8.31
Cc1nc(C)n(CCC(=O)NCC2CCCOC2)n1 (stereo not given)	10.8
COc1ccc(Cl)cc1C(=O)N1C[C@H](C(C)C)[C@@H](N)C1	6.24
